Structures are written as SMILES. Active and inactive are the calls of the source. Unless noted, no rule for the calls is given here.

Assay [1] is described as follows: HepG2 liver cancer cell viability effects, profiling panel, resazurin fluorescence, 24 h, PK04 Diversity Set (AID 1172). To be noted: higher = more signal. (In general: The colour change of resazurin is a common sign of viable cells or microbes.)
Assay [2] can be described thus: basal S. cerevisiae growth modulation, no modifier, primary screen, OD600, strain BY4716, 24 h, basal condition (AID 1173). The note with it: OD600, 24 h, higher = more signal, called active from +8 up or from −8 down.
A short description of assay [3]: MM1S myeloma cell viability, profiling panel, resazurin fluorescence, basal, 24 h, PK04 Diversity Set (AID 1174).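 Also: MM1S multiple myeloma cell line.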 To be noted: higher = more signal, called active from +8 up or from −8 down.
Assay [4] has as its target Dihydroorotate dehydrogenase (quinone), mitochondrial (Plasmodium falciparum (isolate 3D7)) (UniProt Q08210). In words: PfDHODH enzyme inhibitors, primary screen, biochemical, C-terminal His tag, absorbance 600 nm (AID 1175).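 Also: recombinant parasite enzyme with a five histidine tag at its C terminus.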 To be noted: DCIP absorbance 600 nm, higher = more signal, called active from +8 up or from −8 down.
Assay [5] in a line: P. aeruginosa biofilm formation inhibitors, primary screen, strain PAO1, LB-PBS medium, absorbance 600 nm (AID 1176). The note with it: P. aeruginosa PAO1 growth/biofilm, A600, 12 h; higher = more signal.
Assay [6] can be described thus: S. cerevisiae RM11-1a growth modifiers, primary screen, strain RM11-1a, OD600, basal, 24 h (AID 1177).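 Also: cultures grown under basal conditions with no added stressor.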 To be noted: OD600, 24 h, higher = more signal, called active from +8 up or from −8 down.
A short description of assay [7]: E. coli acrAB mutant growth effects, primary screen, E. coli filamentation inducers, strain DRC39, OD650, 24 h (AID 1178).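 Also: growth measured as culture turbidity by optical density at 650 nm.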 The note with it: higher = more signal, called active from +8 up or from −8 down.
The nature of assay [8]: E. coli acrAB mutant growth effects, primary screen, E. coli filamentation inducers, strain DRC39, OD650, 48 h (AID 1179).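 Also: screen aims at cell division blockers that make cells filament.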 To be noted: E. coli DRC39 delta-acrAB growth, higher = more signal, called active from +8 up or from −8 down.
Assay [9] can be described thus: RPMI8226 myeloma cell viability, profiling panel, resazurin fluorescence, basal, 24 h, PK04 Diversity Set (AID 1180).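 Also: RPMI8826 multiple myeloma cell line at 5000 cells per well.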 The note with it: higher = more signal.
In assay [10] the target is E3 ubiquitin-protein ligase XIAP (Homo sapiens) (UniProt P98170). The experiment in a line: XIAP binders, primary screen, biophysical, small-molecule microarray, fluorescence 635 nm (AID 1181).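 Also: score merges 667 nm emission and signal to noise over triplicate slides.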 The note with it: small-molecule microarray binding, higher = more signal.
E3 ubiquitin-protein ligase XIAP (Homo sapiens), sequence (P98170 whole entry, looked up): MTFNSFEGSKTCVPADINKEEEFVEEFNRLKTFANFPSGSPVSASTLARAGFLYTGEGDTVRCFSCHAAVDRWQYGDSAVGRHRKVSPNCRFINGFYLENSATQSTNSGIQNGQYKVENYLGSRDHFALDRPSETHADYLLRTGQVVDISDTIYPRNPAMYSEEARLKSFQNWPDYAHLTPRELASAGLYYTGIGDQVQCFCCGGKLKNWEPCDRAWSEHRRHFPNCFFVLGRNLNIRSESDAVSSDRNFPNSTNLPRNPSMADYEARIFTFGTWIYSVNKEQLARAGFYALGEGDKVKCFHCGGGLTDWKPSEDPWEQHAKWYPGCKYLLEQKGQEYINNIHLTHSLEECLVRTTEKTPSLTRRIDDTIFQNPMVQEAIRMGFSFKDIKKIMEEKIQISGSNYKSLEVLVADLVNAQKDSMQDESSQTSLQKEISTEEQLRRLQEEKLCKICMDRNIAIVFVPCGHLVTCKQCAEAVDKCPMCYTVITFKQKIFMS
In assay [11] the test system is XIP peptide (Xip251-270) binding. The experiment in a line: small-molecule binders of XIP peptide, primary screen, biochemical, small-molecule microarray, fluorescence 635/667 nm, 0.1 µg/mL protein (AID 1182). To be noted: fluorescent protein binding, 635 nm, higher = more signal, called active from +8 up or from −8 down.
Another assay has as its system XIP peptide (Xip251-270). In words: small-molecule binders of XIP peptide, primary screen, biochemical, small-molecule microarray, fluorescence 635/667 nm, 0.5 µg/mL protein (AID 1183). The note with it: small-molecule microarray binding, fluorescence 635 nm; higher = more signal.
The nature of assay [12]: Plasmodium falciparum growth inhibition, primary screen, strain 3D7, DAPI fluorescence, 100 nL (AID 1184).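 Also: parasites grown inside human red blood cells in medium with human serum.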 The note with it: P. falciparum 3D7 growth, 3 d, higher = more signal.
The target in assay [13] is Homeobox protein Hox-A13 (Mus musculus) (UniProt Q62424). In words: inhibitors of HoxA13-DNA binding, primary screen, biochemical, fluorescence polarization, labeled oligonucleotide (AID 1185). The note with it: 15 min, higher = more signal, called active from +8 up or from −8 down. In general terms: In fluorescence polarisation assays a small probe gives low polarisation when free and higher when bound to something large.
Homeobox protein Hox-A13 (Mus musculus), sequence (Q62424 whole entry, looked up): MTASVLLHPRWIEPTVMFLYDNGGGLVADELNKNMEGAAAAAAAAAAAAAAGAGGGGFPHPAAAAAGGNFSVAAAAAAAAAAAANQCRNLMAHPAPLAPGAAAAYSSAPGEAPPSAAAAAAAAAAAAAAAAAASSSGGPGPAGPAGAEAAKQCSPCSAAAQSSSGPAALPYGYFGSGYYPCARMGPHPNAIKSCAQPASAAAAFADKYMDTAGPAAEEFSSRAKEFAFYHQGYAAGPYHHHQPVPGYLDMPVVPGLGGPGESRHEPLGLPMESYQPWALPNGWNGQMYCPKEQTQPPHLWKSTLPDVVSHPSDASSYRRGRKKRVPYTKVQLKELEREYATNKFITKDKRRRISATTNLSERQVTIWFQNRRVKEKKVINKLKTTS

Assay [14] in a line: inhibitors of hydroxyurea-induced Chk1 phosphorylation, primary screen, imaging, HeLa, phospho-Chk1 antibody, percent positive cells (AID 1186). To be noted: hydroxyurea-induced phospho-Chk1 immunofluorescence imaging, higher = more signal.
Assay [15] in a line: inhibitors of hydroxyurea-induced Chk1 phosphorylation, primary screen, imaging, HeLa, phospho-Chk1 nuclear intensity (AID 1187). To be noted: hydroxyurea-induced phospho-Chk1 immunofluorescence imaging, higher = more signal.

Dihydroorotate dehydrogenase (quinone), mitochondrial (Plasmodium falciparum (isolate 3D7)), sequence (Q08210 whole entry, looked up): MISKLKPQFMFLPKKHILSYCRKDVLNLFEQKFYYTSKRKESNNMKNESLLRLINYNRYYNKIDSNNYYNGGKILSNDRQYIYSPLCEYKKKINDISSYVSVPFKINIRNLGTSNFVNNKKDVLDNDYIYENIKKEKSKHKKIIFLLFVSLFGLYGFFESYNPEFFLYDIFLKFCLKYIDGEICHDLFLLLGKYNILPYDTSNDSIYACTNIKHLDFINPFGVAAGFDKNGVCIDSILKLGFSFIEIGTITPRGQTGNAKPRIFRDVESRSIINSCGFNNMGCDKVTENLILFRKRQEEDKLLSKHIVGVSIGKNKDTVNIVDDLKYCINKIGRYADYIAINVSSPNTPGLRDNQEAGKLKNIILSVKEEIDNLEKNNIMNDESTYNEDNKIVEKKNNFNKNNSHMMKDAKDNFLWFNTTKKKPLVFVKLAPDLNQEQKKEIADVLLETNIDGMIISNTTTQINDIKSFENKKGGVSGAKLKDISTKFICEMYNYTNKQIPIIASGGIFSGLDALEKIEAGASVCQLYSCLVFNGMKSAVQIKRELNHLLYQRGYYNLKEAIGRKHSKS

Consider `NC(=O)NCC#Cc1ccc2c(c1)[C@]1(C(=O)N2)[C@H](c2ccc(O)cc2)N2[C@H](c3ccccc3)[C@H](c3ccccc3)OC(=O)[C@H]2[C@@H]1C(N)=O`, for which the z-score is -0.49 in assay [1]; -0.297 (inactive) in assay [2]; -0.226 (inactive) in [3]; 0.185 (inactive) in assay [5]; 0.603 (inactive) in assay [6]; 0.968 (inactive) in assay [7]. Besides, the z-score in assay [8] is 0.936 (inactive); in [9], -0.11; in assay [12], 0.637; in [13], -4.21 (inactive); in [14], -0.681 (inactive); in assay [15] it was -0.878 (inactive). In addition, the composite z-score in [4] was -0.552 (inactive); in [10], 0.074; in assay [11], -0.0765 (inactive); in the assay on XIP peptide (Xip251-270), 0.603.
For the compound `COCCOC(=O)N1C(=O)[C@@]2(c3cc(C#Cc4ccc(OC)cc4)ccc31)[C@H](C(=O)N1CCc3cc(OC)c(OC)cc3C1)[C@H]1C(=O)O[C@H](c3ccccc3)[C@H](c3ccccc3)N1[C@@H]2c1ccc(O)cc1`, the z-score in [1] was -0.0637; in assay [2] it was 1.12 (inactive); in assay [3], -0.108 (inactive); in assay [5], 0.858 (inactive); in assay [6], 2.08 (inactive); in [7], -0.145 (inactive). The z-score was 0.26 (inactive) in assay [8]; 0.0506 in assay [9]; -1.65 in [12]; -0.63 (inactive) in [13]; -0.241 (inactive) in [14]; -0.261 (inactive) in assay [15]. The composite z-score in [4] was 0.751 (inactive); in assay [10], 0.202; in assay [11], 1.64 (inactive); in the assay on XIP peptide (Xip251-270), 0.759.
Take `COCCOC(=O)N1C(=O)[C@@]2(c3cc(C#CCCO)ccc31)[C@H](C(=O)NC[C@H](O)c1ccccc1)[C@H]1C(=O)O[C@H](c3ccccc3)[C@H](c3ccccc3)N1[C@@H]2c1ccccc1OCCO`: the z-score in assay [1] is 0.446; in assay [2], 0.446 (inactive); in assay [3] it was 0.0837 (inactive); in assay [5], 1.12 (inactive); in [6], 1.88 (inactive); in [7], 0.136 (inactive). The z-score in assay [8] was 0.259 (inactive); in assay [9], -0.135; in assay [12], -0.89; in assay [13], -2.38 (inactive); in assay [14] it was 0.308 (inactive); in assay [15] it was 0.431 (inactive). For the same compound, the composite z-score in assay [4] is 0.246 (inactive); in [10], 0.0593; in assay [11], 0.355 (inactive); in the assay on XIP peptide (Xip251-270) it was 0.564.
As to `COc1ccccc1CN1C(=O)c2ccccc2[C@@H](C(=O)NCC(C)C)[C@@H]1c1ccc(CO)cc1`, the z-score was -1.4 in [1]; 0.352 (inactive) in assay [2]; 0.897 (inactive) in [3]; 0.31 (inactive) in assay [5]; 0.777 (inactive) in assay [6]; 0.547 (inactive) in assay [7]. The z-score was 0.347 (inactive) in [8]; 1.02 in assay [9]; -1.24 in assay [12]; -1.48 (inactive) in assay [13]; 0.0947 (inactive) in assay [14]; 0.525 (inactive) in [15]. For the same compound, the composite z-score in assay [4] was 0.769 (inactive); in [10] it was -0.104; in assay [11], 0.25 (inactive); in the assay with XIP peptide (Xip251-270), 0.791.
With `CC(C)=CCCC(C)=CC(O)C1C=CC2C(=O)N(c3ccccc3)C(=O)C2N1Nc1ccc([N+](=O)[O-])cc1` (centres undefined), the z-score in assay [1] is -0.674; in [2] it was -1.14 (inactive); in assay [3], -0.753 (inactive); in [5], 0.492 (inactive); in [6] it was -0.853 (inactive); in assay [7], -1.49 (inactive). Also, the z-score in assay [8] is -1.43 (inactive); in assay [9], -0.276; in assay [12], -0.0908; in [13] it was -4.57 (inactive); in assay [14], 0.458 (inactive); in [15] it was -0.178 (inactive). In addition, the composite z-score was -0.697 (inactive) in assay [4], 0.0817 in assay [10], 0.174 (inactive) in assay [11] and 0.817 in the assay on XIP peptide (Xip251-270).
For the compound `COC(=O)C(CC#Cc1ccc2c(c1)[C@]1(C(=O)N2)[C@H](c2ccc(OCCO)cc2)N2[C@H](c3ccccc3)[C@H](c3ccccc3)OC(=O)[C@H]2[C@@H]1C(=O)O)C(=O)OC`, the z-score in assay [1] is 0.669; in assay [2] it was 0.156 (inactive); in [3], 1.09 (inactive); in assay [5] it was 2.28 (inactive); in assay [6], 1.48 (inactive); in assay [7], 1.29 (inactive). The z-score in assay [8] was 1.33 (inactive); in assay [9] it was 0.749; in assay [12], 0.663; in assay [13], -5.67 (inactive); in [14], 0.0445 (inactive); in [15], 0.436 (inactive). Also, the composite z-score in assay [4] was -16.3 (active); in [10] it was -0.194; in [11], 0.817 (inactive); in the assay on XIP peptide (Xip251-270), 0.862.
In the case of `CCOC(=O)C[C@H]1[C@H](OC(=O)c2ccc(C(=O)c3ccccc3)cc2)[C@@H](NC(=O)C2CCCCC2)c2cc(OCCCO)ccc2N1C(=O)Cc1ccc(OC)cc1`, the z-score is -0.531 in [1]; -0.741 (inactive) in assay [2]; -0.28 (inactive) in assay [3]; -0.346 (inactive) in [5]; -0.0363 (inactive) in assay [6]; -0.29 (inactive) in assay [7]. For the same compound, the z-score was 0.162 (inactive) in [8]; -0.353 in [9]; -1.12 in assay [12]; -2.28 (inactive) in assay [13]; 0.542 (inactive) in [14]; -0.129 (inactive) in [15]. Further, the composite z-score was -0.085 (inactive) in [4], -0.141 in assay [10], 0.963 (inactive) in assay [11] and 0.242 in the assay on XIP peptide (Xip251-270).
`C=C(/C(=C/C[C@@H](OC(=O)c1ccncc1)c1ccccc1OCCO)c1cnc2ccccc2c1)C(C)C`: the z-score in assay [1] was -1.11; in assay [2], -18.3 (active); in [3] it was -0.807 (inactive); in assay [5], 0.485 (inactive); in assay [6], -21.9 (active); in assay [7], -0.328 (inactive). For the same compound, the z-score in assay [8] was -0.805 (inactive); in [9], -0.365; in assay [12] it was -2.55; in [13], -4.63 (inactive); in [14], 0.864 (inactive); in [15] it was 0.737 (inactive). The composite z-score was -6.99 (inactive) in assay [4], 0.326 in assay [10], 0.509 (inactive) in assay [11] and 0.723 with XIP peptide (Xip251-270).
Turning to `COCC(=C=CC[C@@H](O)c1ccccc1OCCO)C[C@@H](O)COCc1ccccc1`, the z-score is 0.905 in assay [1]; -0.413 (inactive) in assay [2]; 1.26 (inactive) in [3]; 0.191 (inactive) in assay [5]; -2.04 (inactive) in assay [6]; 2.4 (inactive) in [7]. Also, the z-score in assay [8] was 1.6 (inactive); in assay [9], 0.935; in assay [12], -2.84; in assay [13], -4.38 (inactive); in assay [14] it was -1.14 (inactive); in assay [15], -0.978 (inactive). Besides, the composite z-score in [4] is -1.47 (inactive); in assay [10], 0.145; in assay [11], -0.581 (inactive); in the assay with XIP peptide (Xip251-270), 0.262.

The record behind these values is PubChem BioAssay.
